Consider three molecules from paper PMC5540273 (PLoS ONE, 2017).

SMILES strings stand for the structures.
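Further: kd values determined as follow-up on hits from a single-replicate KINOMEscan panel screen.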

This experiment relates to T1, RSK4(Kin.Dom.2-C-terminal).
T1 construct: gene RPS6KA6
`CCc1nc(-c2cccc(C)c2)c(-c2ccncc2)s1` yielded a Kd of 120 nM.
In the case of `OCCCNc1nccc(-c2c(-c3cccc(C(F)(F)F)c3)nn3cc(C(F)(F)F)ccc23)n1` [GW630813] it was 2700 nM.
The molecule `Nc1nc(-c2ccccc2F)c(-c2ccnc3ccccc23)s1` [GW560459] registered a Kd of 28 nM.
